Assay outcomes deposited in PubChem by Sanford-Burnham Center for Chemical Genomics.
Only some compounds are listed: those with a hit (about 1.8% of all), similar ones and a draw of the others.
PHOSPHO1 inh: PubChem AID 1565. recombinant PHOSPHO1, absorbance phosphatase assay. inhibition, % at 13.3 µM. actives 1.1% (n = 290,000); in the data active means inhibition above about 60%
NadD inh: inhibitors of S. aureus NadD, primary screen, biochemical, colorimetric, uHTS | Nicotinate-nucleotide adenylyltransferase NadD (Staphylococcus aureus N315) | purified NadD enzyme, colorimetric absorbance read-out | inhibition, % at 20 µM | actives 0.78% (n = 360,000) | AID 602399, 2012; in the data active means inhibition above about 26%
SUMO HTRF inh: inhibitors of in vitro SUMOylation cascade, primary screen, biochemical, HTRF, uHTS; inhibition, % at 35 µM; SUMO-conjugating enzyme UBC9 (Homo sapiens), P63279; HTRF SUMOylation assay, SAE1/SAE2 + UBC9; AID 2006, 2009; actives 0.36% (n = 290,000); in the data active means inhibition above about 50%, passing the limit was not always enough; inconclusive means no clear call, values can overlap the other calls
p-CIP stab down: p/CIP-EGFP fusion destabilizers, primary screen, fluorescence, F442A cells; 16 h; decrease of EGFP signal, % at 10 µM; actives 0.01% (n = 290,000); Q05BA5;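 active means EGFP signal decrease of at least 30% at 10 µM or well 3 SD below plate mean, unless failing retest; inactive means the rest, including hits failing retest or dose response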
Target sequence (Q05BA5 1-1403): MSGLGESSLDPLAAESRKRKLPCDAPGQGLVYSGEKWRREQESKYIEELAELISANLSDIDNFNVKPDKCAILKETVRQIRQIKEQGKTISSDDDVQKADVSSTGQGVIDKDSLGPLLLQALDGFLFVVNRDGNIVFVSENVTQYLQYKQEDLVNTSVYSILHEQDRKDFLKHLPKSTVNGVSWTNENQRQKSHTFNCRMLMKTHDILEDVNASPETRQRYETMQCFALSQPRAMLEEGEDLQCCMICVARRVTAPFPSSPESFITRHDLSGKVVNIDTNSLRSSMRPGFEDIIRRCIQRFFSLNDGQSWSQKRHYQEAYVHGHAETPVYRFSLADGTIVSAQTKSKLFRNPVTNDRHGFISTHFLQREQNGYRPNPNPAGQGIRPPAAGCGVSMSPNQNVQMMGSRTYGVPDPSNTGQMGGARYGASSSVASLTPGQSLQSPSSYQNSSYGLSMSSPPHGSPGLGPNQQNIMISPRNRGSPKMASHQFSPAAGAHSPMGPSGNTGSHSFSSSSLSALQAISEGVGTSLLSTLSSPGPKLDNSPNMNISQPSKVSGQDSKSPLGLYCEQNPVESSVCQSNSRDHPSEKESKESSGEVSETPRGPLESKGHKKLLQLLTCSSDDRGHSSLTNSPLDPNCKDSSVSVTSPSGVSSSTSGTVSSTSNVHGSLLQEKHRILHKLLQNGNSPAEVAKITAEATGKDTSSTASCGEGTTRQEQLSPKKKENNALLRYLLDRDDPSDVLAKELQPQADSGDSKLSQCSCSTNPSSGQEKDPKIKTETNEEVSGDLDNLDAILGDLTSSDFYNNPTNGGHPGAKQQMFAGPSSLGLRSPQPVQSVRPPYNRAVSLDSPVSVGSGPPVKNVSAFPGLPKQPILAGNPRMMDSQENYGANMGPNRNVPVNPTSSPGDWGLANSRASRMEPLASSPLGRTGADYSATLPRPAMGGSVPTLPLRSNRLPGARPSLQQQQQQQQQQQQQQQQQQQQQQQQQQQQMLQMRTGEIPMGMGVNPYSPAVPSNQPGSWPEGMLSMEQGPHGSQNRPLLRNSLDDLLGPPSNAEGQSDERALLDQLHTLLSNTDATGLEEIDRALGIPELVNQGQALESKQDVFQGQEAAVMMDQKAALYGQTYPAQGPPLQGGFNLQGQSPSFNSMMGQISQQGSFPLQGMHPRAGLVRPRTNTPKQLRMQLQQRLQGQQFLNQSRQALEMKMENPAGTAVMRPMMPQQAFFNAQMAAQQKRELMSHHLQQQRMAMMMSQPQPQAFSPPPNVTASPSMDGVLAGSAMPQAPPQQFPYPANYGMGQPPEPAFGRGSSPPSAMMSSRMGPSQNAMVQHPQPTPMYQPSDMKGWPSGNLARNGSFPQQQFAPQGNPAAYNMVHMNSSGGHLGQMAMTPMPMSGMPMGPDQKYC
Hits are given with their value; n = inactive; u = inconclusive; x = no result given; ! = not confirmed by another sample.

SMILES	PHOSPHO1 inh	NadD inh	SUMO HTRF inh	p-CIP stab down
COc1ccc(C(=O)Nc2cccc(C(=O)N3CCCCC3)c2)cc1	65.8	n	n	n
O=C(Nc1ccc2nc(-c3ccco3)c(-c3ccco3)nc2c1)NC1CC1	n	28	u	n
O=C(NCc1ccco1)c1c2c(nc3ccccc13)CCC2	71.5	n	n	n
Cc1ccc(CO/N=C\Cc2snc(Sc3ncc(C(F)(F)F)cc3Cl)c2C#N)cc1	95.4	n	n	n
CSc1c[n+]2c(n1C)CCC2	82	n	n	n
Cc1ccc(C)c(NCCCCCCCC(=O)O)c1	x	n	x	x
CCCS(=O)(=O)NC(=O)C1(C)CCCN(C(=O)c2ccc(OC)cc2)C1 (centres undefined)	x	n	x	x
COc1cc(N=c2ssnc2Cl)c(OC)cc1Cl	91	n	n	n
Cc1cccc(-n2c(-c3csc4ccccc34)n[nH]c2=S)c1	n	n	n	n
Cc1ccc(C)c(C(=O)NCCN(C)C)c1	n	n	n	n
O=C(NC1CC1)c1ccccc1	x	n	x	x
Cc1cccc(NC(=S)NNC(=O)c2ccc(Br)o2)c1	88	n	n	n
CCNc1ccc(Br)cc(C(=O)/C=C/c2c(Cl)cccc2Cl)c1=O	n	56	n	n
O=C(Nn1c(O)c(C=C2N=c3ccccc3=N2)sc1=S)c1ccc(Cl)cc1	n	n	n	n
CCCCOc1cccc(/C=C(\C#N)C(=O)NC2CC2)c1	n	n	n	n
O=C(COC(=O)c1cc(NS(=O)(=O)c2cccs2)ccc1O)Nc1cc(Cl)ccc1Cl	n	n	69	n
NNc1ccc([N+](=O)[O-])c2[nH][nH]c(=O)c12	x	n	x	x
c1ccc2[nH]c(-c3ccnc4ccccc34)nc2c1	89.0!	n	n	n
O=C1CCc2cc(S(=O)(=O)Nc3ccccc3F)ccc2N1	x	n	x	x
COc1ccccc1/C=C1/C(=O)N(c2ccccc2)N=C1C	n	n	n	n
C/C(=N\NC(=O)c1ccc(Cl)cc1)c1ccccn1	n	n	n	n
CC(C)C1OC(CCc2ccccc2)Cc2[nH][nH]c(=O)c21 (centres undefined)	x	n	x	x
Cc1ccc(-c2nnc(SCc3ccc(C#N)cc3)n2Cc2ccco2)cc1	100	n	n	n
CN(C)S(=O)(=O)c1cccc(NC(=S)Nc2ccc3cn[nH]c3c2)c1	n	n	n	n
Fc1ccc(NC(=S)Nc2ccc(F)c(Cl)c2)cc1Cl	95.0	n	n	n
SMILES	PHOSPHO1 inh	NadD inh	SUMO HTRF inh	p-CIP stab down
Cc1nc(SCc2nc3ccc(Cl)cc3[nH]2)c2oc3ccccc3c2n1	x	n	x	x
CCn1c(SCc2cccc(C)c2)nnc1-c1ccc(C)cc1	69	n	n	n
COc1ccccc1Oc1c(C)oc2cc(OC(=O)c3ccco3)ccc2c1=O	n	n	52	n
CCOc1ccc(C2CC(c3ccc(CC)cc3)n3nc(N)nc3N2)cc1 (centres undefined)	62	n	n	n
CC1C/C(=N\NC(=S)NCc2ccccc2)CC(C)(C)C1 (centres undefined)	75.5	n	n	n
Cc1ccc(N2C(=O)CSCC2=O)cc1	n	n	n	n
COc1cc2ccccc2cc1C(=O)N/N=C/c1ccc2c(c1)OCO2	61	n	n	n
COc1cc(/C=C2\C(=N)N3N=C(S(C)(=O)=O)SC3=NC2=O)cc(OC)c1OCCOc1ccccc1C	n	25.6	n	n
CCOC(=O)c1c(-c2ccco2)csc1N	80	n	n	n
CC(C)/C=C/C(=O)N1CCC(N2CCC(C(=O)NCc3ccccn3)CC2)CC1	70.1	n	n	n
COc1ccc(NC(=O)C(=O)NCC2CCCN2S(=O)(=O)c2cccs2)cc1 (centres undefined)	x	n	x	x
COc1ccccc1N1CCN(C(=O)c2ccc3c(=O)n(Cc4ccco4)c(=S)[nH]c3c2)CC1	82	n	n	n
O=S(=O)(Nc1ccc(O)c2ccccc12)c1ccc(Br)cc1	n	x	86	n
COCCn1c(C)cc(C(=O)CSc2nnc(-c3cccnc3)n2-c2ccccc2F)c1C	90.5	n	n	n
CCCc1c(C)nn(-c2ncccc2[N+](=O)[O-])c1C	60.0	n	n	n
Cc1ccc([N+](=O)[O-])cc1S(=O)(=O)N(C(=O)c1ccncc1)c1ccc2oc3c(c2c1)CCCC3	n	n	n	n
O=C(Cn1cccc1C(=O)c1ccccc1)NCCCc1ccccc1	n	n	n	n
Clc1ccc(C[n+]2cc(-c3ccccc3)n3c2CCCCC3)c(Cl)c1	60	n	n	n
Cc1cc(-c2nc3c4c5c(sc4[nH]c(=O)n3n2)CCC5)c(C)o1	80	n	n	n
COc1cc2c(cc1OC)C1CCc3cc4c(cc3C1N=C2)OCO4 (centres undefined)	x	n	x	x
COc1ccc(NC(=O)/C(C#N)=C\c2ccc(OCc3ccc(C(=O)O)cc3)c(OC)c2)cc1	70.5	n	n	n
CCOC(=O)C1(C)CCCN1C(=O)c1ccccc1F (centres undefined)	x	n	x	x
O=C(NC1CCCCC1)c1[nH]c(C(F)(F)F)nc1-c1ccccc1	x	n	x	x
C=CCOc1cccn2c(N(C)C(=O)c3ccccc3F)c(CC)nc12	x	n	x	x
COCCCNC(=S)Nc1ccccc1[N+](=O)[O-]	60	n	n	n
SMILES	PHOSPHO1 inh	NadD inh	SUMO HTRF inh	p-CIP stab down
Cc1c(NC(=O)Nc2cccc(C(F)(F)F)c2)c(=O)n(-c2ccccc2)n1C	66	n	n	n
Nc1nc(N=Nc2ccc(O)cc2)cc(=O)[nH]1	x	n	x	x
CCOC(=O)[C@]12CCC=C1N(Cc1ccc3c(c1)OCO3)C(=O)[C@H](CC(=O)NCCc1ccccc1OC)C2	x	n	x	x
N#CC1=C2SCN(c3ccccc3)CN2C(=O)CC1c1ccccc1Cl (centres undefined)	86	n	n	n
CCOC(=O)[C@@H]1[C@H]2COc3ccccc3[C@@H]2N2C(=O)N(c3ccc(F)cc3)C(=O)[C@]12C	x	n	x	x
O=S1(=O)CC(N2CCCCC2)CN1Cc1cn(Cc2cccc(C(F)(F)F)c2)nn1 (centres undefined)	x	n	x	x
O=C1C2C3C=CC(CC3)C2S(=O)(=O)C2C3C=CC(CC3)C12 (centres undefined)	x	n	x	x
COc1ccccc1NCC(=O)NC(=O)NC1CCCCC1	x	n	x	x
CCOC(=O)c1c(CSC(=N)N)n(-c2ccc(Br)cc2)c2cc(Br)c(OC(C)=O)cc12	n	n	n	n
O=C(NC1CCN(C(=S)NCc2ccco2)CC1)NC12CC3CC(CC(C3)C1)C2	89	n	n	n
CCCCN(C(=O)C(C)Oc1ccc(Br)cc1)c1c(N)n(CC(C)C)c(=O)[nH]c1=O (centres undefined)	x	n	x	x
Cc1nn2cc(-c3ccccc3)nc2[nH]c1=O	n	n	68.3	n
Cc1cccc(N=NC(=S)NNc2cccc(C)c2)c1	x	n	x	x
CCOC(=O)CC1=C(C(=O)OCC)C(c2cccnc2)C(C#N)=C(N)O1 (centres undefined)	n	n	n	n
Cc1nnc(SCC(=O)Nc2ccc3c(c2)OCCO3)n1N	n	n	n	n
